Assay results published in PubChem BioAssay (NCATS).
Results filed as inconclusive are left out. Calls of active or inactive are those of the source. Calls follow the shape of the dose curve; as a rule, active = well fitted inhibition curve with a large enough effect; inconclusive = small, poorly fitted or top-dose-only effect; inactive = flat fitted curve, though single readings scatter. Where a SMILES comes first, the peptide text is derived from it. Bridges are numbered along the chain shown (N, C = ends). [ ]: non-standard residue; d: D form. hArg = N=C(N)NCCCC[C@H](N)C(=O)O; Mpa = O=C(O)CCS

Legend:
Experiment in all cases: qHTS profiling for inhibitors of Plasmodium falciparum proliferation (AID 504749); also: nearly all actives have a fitted effect of over 60% in size
Settings in all cases: P. falciparum in erythrocytes, SYBR Green DNA, 72 h; series mostly up to 28.7 µM
[1] = test system: CP325
Procedure, shortened: (§1)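 Fluorescence of SYBR Green-bound parasite DNA, read at 485/535 nm, served as the growth measure. Infected erythrocytes were cultured with compound 72 h; artemisinin (0.29 uM) and DMSO wells defined the normalization range.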

[2] = test system: CP329
Procedure, shortened: as §1

[3] = test system: CP335
Procedure, shortened: as §1

[4] = test system: DFO2036
Procedure, shortened: as §1

[5] = test system: DIV14
Procedure, shortened: as §1

[6] = test system: DIV17
Procedure, shortened: as §1

[7] = test system: DIV30
Procedure, shortened: as §1

[8] = test system: Dd2
Procedure, shortened: as §1

[9] = test system: ECU
Procedure, shortened: as §1

[10] = test system: FAB9
Procedure, shortened: as §1

[11] = test system: GB4
Procedure, shortened: as §1

[12] = test system: HB3
Procedure, shortened: as §1

[13] = test system: ICS
Procedure, shortened: as §1

[14] = test system: JCK
Procedure, shortened: as §1

[15] = test system: N140
Procedure, shortened: as §1

[16] = test system: P93_24
Procedure, shortened: as §1

[17] = test system: P94_40
Procedure, shortened: as §1

[18] = test system: PAD
Procedure, shortened: as §1

[19] = test system: PC15
Procedure, shortened: as §1

[20] = test system: PC26
Procedure, shortened: as §1

Measured: Potency

COc1ccc(NS(=O)(=O)c2ccc(N)cc2)nn1
inactive: all assays above

CC(CSC(=O)c1ccccc1)C(=O)N1C[C@@H](Sc2ccccc2)C[C@H]1C(=O)O (stereo not given in full)
inactive: all assays above

CCCCOC(=O)c1ccc(N)cc1
inactive: all assays above

Cc1ccsc1C(=CCCN1CCC[C@@H](C(=O)O)C1)c1sccc1C
inactive: all assays above

COC(=O)c1ccc(O)cc1
inactive: all assays above

CCOC(=O)c1cccnc1
inactive: all assays above

CC(C)c1cc2c(cc1S(=O)(=O)O)[C@@]1(C)CCC[C@@](C)(C(=O)O)[C@@H]1CC2
inactive: all assays above

Nc1ccc(S(=O)(=O)c2ccc(N)cc2)cc1
inactive: all assays above

Cc1ccccc1N=Nc1ccc(N=Nc2c(O)ccc3ccccc23)c(C)c1
inactive: all assays above

CCN(CC)CC1CCCCN1CC(=O)N1c2ccccc2C(=O)Nc2cccnc21 (stereo not given)
inactive: all assays above

Cc1c(I)c(=O)n(-c2ccccc2)n1C
inactive: all assays above

CCCCCCCC(=O)OCC(O)CO (stereo not given)
inactive: all assays above

CCCC(O)C(CC)CO (stereo not given)
inactive: all assays above

CC1CCc2cc(F)cc3c(=O)c(C(=O)O)cn1c23 (stereo not given)
inactive: all assays above

CCS(=O)(=O)CCn1c([N+](=O)[O-])cnc1C
inactive: all assays above

CC(=O)Nc1cccc(O)c1
inactive: all assays above

COc1nccnc1NS(=O)(=O)c1ccc(N)cc1
inactive: all assays above

Nc1ccncc1N
inactive: all assays above

O=C(Cn1ccnc1[N+](=O)[O-])NCCO
inactive: all assays above

Cc1c(NC(=O)c2cccnc2)c(=O)n(-c2ccccc2)n1C
inactive: all assays above

CCN(CC)S(=O)(=O)c1ccc(C(=O)O)cc1
inactive: all assays above

CC(=O)Nc1ccccc1
inactive: all assays above

CC1CC(OC(=O)c2ccccc2O)CC(C)(C)C1 (stereo not given)
inactive: all assays above

Cc1cc(C)nc(NS(=O)(=O)c2ccc(N)cc2)n1
inactive: all assays above

CC(=O)Oc1cccc(C)c1
inactive: all assays above

Cc1cccc(C)c1NC(=O)CC12CCCN1CCC2
inactive: all assays above

Cc1c(N(C)C)c(=O)n(-c2ccccc2)n1C
inactive: all assays above

NC(=O)[C@@H]1CSSCCC(=O)N[C@@H](CCCCN=C(N)N)C(=O)NCC(=O)N[C@@H](CC(=O)O)C(=O)N[C@@H](Cc2c[nH]c3ccccc23)C(=O)N2CCC[C@H]2C(=O)N1 ([Mpa][hArg]GDWPC-NH2; disulfide 1-7)
inactive: all assays above

C[N+](C)(C)CC[N+]1(C)Cc2c(Cl)c(Cl)c(Cl)c(Cl)c2C1
inactive: all assays above
